Records with an inconclusive call do not appear. Where a call stands in place of a potency, no number is given. Calls of active or inactive are those of the source. The call rests on the fitted dose curve; in most records, active means well fitted curve in the direction sought with a large enough effect; inconclusive means small, poorly fitted or top-dose-only effect, or effect the other way, or another doubt; inactive means no such curve, though single readings can be large or run the other way.
Test: Quantitative high throughput screen to test cell viability of anti-malarial compounds targeting the delayed death phenotype
Conditions: HepG2 viability, CellTiter-Glo luminescence, 48 h; series mostly up to 46.1 µM
Description: The biochemical processes that make this organelle essential for erythrocytic stage parasites are not well understood. However, antibiotics, such as azithromycin and tetracycline, which target the apicoplast translational machinery, have a potent antimalarial effect. […] We have developed a cell-based assay that measures parasite growth based on the expression of an integrated copy of a firefly luciferase reporter. To detect small molecules that cause this 'delayed death' phenotype, erythrocytes infected with the luciferase-expressing parasites were incubated with compounds for either one or two generations, corresponding to 48 and 96 hours, respectively. Compounds that inhibit parasite growth in the second generation, but not the first, should be enriched in antimalarials that target the apicoplast. Growth inhibition is detected by a decrease in luciferase activity. The goal of this counterscreen is to measure the cytoxoxicity (against HepG2 cell line) of a set of anti-malarial compounds that target the delayed death pheonotype as identified by the qHTS assay that inhibit the development of the apicoplast in the malarial parasite Plasmodium falciparum. NIH Molecular Libraries Probe Production Network [MLPCN] NIH Chemical Genomics Center [NCGC] MLPCN Grant: R21 NS059500 Assay Provider: David Fidock and Eric Ekland, Columbia University
Cells were plated at a density of 2000 cells/well/5uL in 1536 well white tissue culture plate with culture medium. Triplicate plates were prepared. Plates were incubated at 37C, 5% CO2 for 5 hours and then 23nL of compounds and positive control were transferred to the assay plates. Tetraoctylammonium bromide was added as a positive control. Plates were then incubated at 37C, 5% CO2 for 48 hours. 5 uL of CellTitler-Glo buffer was added to each well and then incubated for 30 min at room temperature. Luminescence was measured using ViewLux (1 second, slow, 2X).

Structure (SMILES)	Potency
C[C@@H]1CN([C@@H](C)CO)C(=O)c2cc(NC(=O)Nc3ccccc3)ccc2O[C@@H](C)C/C=C\CO[C@H]1CN(C)S(=O)(=O)c1ccc(F)cc1	inactive
COCCOC(=O)N(C)C[C@@H]1OCCCC[C@H](C)Oc2ccc(NC(=O)Nc3ccccc3)cc2C(=O)N([C@@H](C)CO)C[C@H]1C	inactive
C[C@@H]1CN([C@@H](C)COC(=O)c2ccccc2)C(=O)c2cc(NC(=O)Nc3ccccc3)ccc2O[C@@H](C)CCCCO[C@H]1CN(C)S(=O)(=O)c1ccc(F)cc1	inactive
COc1ccc(COCCN2C[C@@H](C)[C@H](CN(C)S(=O)(=O)c3ccc(F)cc3)OCCCC[C@H](C)Oc3ccc(NC(=O)Nc4ccccc4)cc3C2=O)cc1	inactive
C[C@@H]1CN([C@@H](C)CO)C(=O)c2cc(NC(=O)Nc3ccccc3)ccc2O[C@@H](C)C/C=C/CO[C@H]1CN(C)S(=O)(=O)c1ccc(F)cc1	inactive
C[C@@H]1CN([C@@H](C)CO)C(=O)c2cc(NC(=O)Nc3ccccc3)ccc2O[C@@H](C)CCCCO[C@H]1CN(C)S(=O)(=O)c1ccccc1F	inactive
C[C@@H]1CN([C@@H](C)CO)C(=O)c2cc(NC(=O)Nc3ccccc3)ccc2O[C@@H](C)CCCCO[C@H]1CN(C)S(=O)(=O)c1cccc(F)c1	inactive
C[C@@H]1CN([C@@H](C)CO)C(=O)c2cc(NC(=O)Nc3ccccc3)ccc2O[C@@H](C)CCCCO[C@H]1CN(C)S(=O)(=O)c1ccc(C(F)(F)F)cc1	inactive
C[C@@H]1CN(CCO[Si](C)(C)C(C)(C)C)C(=O)c2cc(NC(=O)Nc3ccccc3)ccc2O[C@@H](C)CCCCO[C@H]1CN(C)S(=O)(=O)c1ccc(F)cc1	inactive
COCOC[C@H](C)N1C[C@@H](C)[C@H](CN(C)S(=O)(=O)c2ccc(F)cc2)OCCCC[C@H](C)Oc2ccc(NC(=O)Nc3ccccc3)cc2C1=O	7.91 µM (active)
C=CCOC(=O)N(C)C[C@@H]1OCCCC[C@H](C)Oc2ccc(NC(=O)Nc3ccccc3)cc2C(=O)N([C@H](C)COC(=O)c2ccccc2)C[C@H]1C	inactive
C[C@@H]1CN(CCO)C(=O)c2cc(NC(=O)Nc3ccccc3)ccc2O[C@@H](C)CCCCO[C@H]1CN(C)S(=O)(=O)c1ccc(F)cc1	inactive
C[C@@H]1CN([C@@H](C)CO)C(=O)c2cc(NC(=O)Nc3ccccc3)ccc2O[C@@H](C)CCCCO[C@H]1CN(C)C(=O)OC(C)(C)C	inactive
C[C@@H]1CN([C@@H](C)CO)C(=O)c2cc(N)ccc2O[C@@H](C)CCCCO[C@H]1CN(C)S(=O)(=O)c1ccc(F)cc1	inactive
C[C@@H]1CN([C@@H](C)CO[Si](C)(C)C(C)(C)C)C(=O)c2cc(NC(=O)Nc3ccccc3)ccc2O[C@@H](C)CCCCO[C@H]1CN(C)S(=O)(=O)c1ccc(F)cc1	inactive
C[C@@H]1CN([C@@H](C)CO)C(=O)c2cc(NC(=O)Nc3ccccc3)ccc2O[C@@H](C)CCCCO[C@H]1CN(C)S(=O)(=O)c1cccnc1	inactive
C[C@@H]1CN([C@@H](C)CO)C(=O)c2cc(Nc3nc4ccccc4o3)ccc2O[C@@H](C)CCCCO[C@H]1CN(C)S(=O)(=O)c1ccc(F)cc1	inactive
C=CCOC(=O)N(C)C[C@@H]1OCCCC[C@H](C)Oc2ccc(NC(=O)Nc3ccccc3)cc2C(=O)N([C@@H](C)CO)C[C@H]1C	inactive
C[C@@H]1CN([C@@H](C)COC(=O)c2ccccc2)C(=O)c2cc(NC(=O)Nc3ccccc3)ccc2O[C@@H](C)CCCCO[C@H]1CN(C)C(=O)OC(C)(C)C	inactive
C[C@@H]1CN(C)C(=O)c2cc(NC(=O)Nc3ccccc3)ccc2O[C@@H](C)CCCCO[C@@H]1CN(C)S(=O)(=O)c1ccc(F)cc1	inactive
C[C@@H]1CN([C@@H](C)CO)C(=O)c2cc(NC(=O)Nc3ccccc3)ccc2O[C@@H](C)CCCCO[C@H]1CN(C)Cc1ccc(C(F)(F)F)cc1	inactive
C[C@@H]1CN([C@H](C)CO[Si](C)(C)C(C)(C)C)C(=O)c2cc(NC(=O)Nc3ccccc3)ccc2O[C@@H](C)CCCCO[C@H]1CN(C)S(=O)(=O)c1ccc(F)cc1	inactive
CC(C)NC(=O)Nc1ccc2c(c1)C(=O)N([C@@H](C)CO)C[C@@H](C)[C@H](CN(C)S(=O)(=O)c1ccc(F)cc1)OCCCC[C@H](C)O2	inactive
C=CCOC(=O)N(C)C[C@H]1OCCCC[C@H](C)Oc2ccc(NC(=O)Nc3ccccc3)cc2C(=O)N([C@@H](C)CO[Si](C)(C)C(C)(C)C)C[C@H]1C	inactive
Cc1noc(C)c1NC(=O)Nc1ccc2c(c1)C(=O)N(C(C)C)C[C@@H](C)[C@H](CN(C)S(=O)(=O)c1ccc(F)cc1)OCCCC[C@H](C)O2	inactive
C[C@@H]1CN([C@@H](C)COC(=O)C(C)(C)C)C(=O)c2cc(NC(=O)Nc3ccccc3)ccc2O[C@@H](C)CCCCO[C@H]1CN(C)S(=O)(=O)c1ccc(F)cc1	inactive
Cc1noc(C)c1NC(=O)Nc1ccc2c(c1)C(=O)N([C@@H](C)CO)C[C@@H](C)[C@H](CN(C)S(=O)(=O)c1ccc(F)cc1)OCCCC[C@H](C)O2	inactive
C[C@@H]1CN([C@@H](C)CN=[N+]=[N-])C(=O)c2cc(NC(=O)Nc3ccccc3)ccc2O[C@@H](C)CCCCO[C@H]1CN(C)S(=O)(=O)c1ccc(F)cc1	inactive
C[C@@H]1CN([C@@H](C)COC(C)(C)C)C(=O)c2cc(NC(=O)Nc3ccccc3)ccc2O[C@@H](C)CCCCO[C@H]1CN(C)S(=O)(=O)c1ccc(F)cc1	inactive
COc1ccc(COC[C@H](C)N2C[C@@H](C)[C@H](CN(C)S(=O)(=O)c3ccc(F)cc3)OCCCC[C@H](C)Oc3ccc(NC(=O)Nc4ccccc4)cc3C2=O)cc1	inactive

From PubChem BioAssay AID504602 (National Center for Advancing Translational Sciences (NCATS), 2011)
